# Assay outcomes as filed in PubChem.
# HepG2 viability: kills HepG2 cells in TGF-b inhibitor counter-screen; HepG2 CAGA-GFP viability, ATP luminescence, 18 h; Potency, µM (top dose mostly 46.1 µM), for inactives: top-dose activity change, negative = cytotoxicity, usual class: cytotoxic; 410,000 compounds, 0.76% hits; AID 588856
#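 CellTiter-Glo luminescence gave cytotoxicity after 18 hours at 37 degrees C. The cells were HepG2 CAGA-GFP in 1% FBS DMEM, stimulated with 500 pg/mL TGF-beta after compound addition. %Activity was normalised to no-cell wells (complete cell-killing) and DMSO (no toxicity), and curves were fitted and classified.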
# S2 tox: reduces viability in counter-screen for ATXN expression inhibitors; S2 cells (HEK-293 line with an ATXN2-luciferase reporter) viability, CellTiter-Fluor protease fluorescence, 24 h; 400,000 compounds, 0.49% hits; Potency, µM (series often up to 56.7 µM), actives largely listed as cytotoxic; also: nearly all actives have a fitted effect of over 40% in size
# ATXN2 expr inh: reduces ATXN2 reporter expression in HEK-293 cells. 360,000 compounds, 0.72% hits. AID 1745845. HEK-293 ATXN2-luciferase reporter, luminescence, 24 h. Potency, µM (top dose mostly 57 µM), for inactives: at the highest dose activity change, negative = inhibition, actives largely listed as inhibitors; also: % is scaled to controls: 0 for no effect and ±100 for the full control effect; nearly all actives have a fitted effect of over 55% in size
#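 ATXN2-luciferase reporter cells (luciferase flanked by upstream and downstream ATXN2 gene portions) were treated 24 h at 37 °C with compounds at up to 57 uM. SteadyGlo luminescence gave expression; GF-AFC fluorescence gave viability.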
# TGFb inhibitor: inhibitors of TGF-b signaling; 410,000 compounds, 1.2% hits; Potency, µM (doses to about 46.1 µM), for the others: at the top dose activity, negative = inhibition, most hits filed as inhibitors; HepG2 CAGA-GFP TGF-b/SMAD3 reporter, GFP fluorescence, 18 h; TGF-beta stimulated, 500 pg/mL final; AID 588855; also: % is scaled to controls: 0 for no effect and ±100 for the full control effect; nearly all actives have a fitted effect of over 65% in size
#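 Inhibition of TGF-beta-driven CAGA-GFP reporter expression in HEPG2 cells is measured by cellular GFP fluorescence after 18 h stimulation with 500 pg/mL recombinant TGF-beta in 1% FBS medium at 37 degrees C.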
# HTT ATP protect: Huntington cell model cytoprotection by ATP luminescence; PC12 HTT-Q103 induced, cytoprotection, ATP luminescence, 40 h; Potency, µM (doses to about 56.4 µM), for inactives: cytoprotection (ATP increase), most hits filed as activators; 230,000 compounds, 0.14% hits; AID 1471; also: % of control where 0% means no effect; nearly all actives have a fitted effect of over 45% in size
#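 PC12 cells stably carrying ecdysone-inducible Htt exon 1 (Q103)–GFP were induced with 100 nM tebufenozide (final) alongside library compounds in a dose series. Cytoprotection was scored as retained ATP by ATPlite luminescence.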
# HttQ103 aggreg: inhibitors of mutant huntingtin aggregate formation in PC12 cells; PC12 HttQ103-GFP aggregates, Acumen cytometry, 40 h; Potency, µM (doses to about 46.1 µM), for the others: top-dose activity change, negative = inhibition, most hits filed as inhibitors; 220,000 compounds, 1.1% hits; AID 1688; also: % is scaled to controls: 0 for no effect and ±100 for the full control effect; nearly all actives have a fitted effect of over 60% in size
#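 PC12 cells stably carrying ecdysone-inducible HTT exon 1 Q103–GFP were induced with tebufenozide (100 nM final) and treated with library compounds in titration. GFP aggregates in lysates were counted by laser scanning cytometry.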
# An asterisk follows results filed as active; i = inactive; ? = inconclusive; . = no result shown; ! = not active in a repeat; [ ] = dose if it differs, or a comment. Compounds with a hit are over-represented: about 2.8% of the library has one in this group of screens. Calls follow the shape of the dose curve; as a rule, active = well fitted curve in the direction sought with a large enough effect; inconclusive = small, poorly fitted or top-dose-only effect, or another doubt; inactive = no such curve, though single readings can be large; an effect the other way counts as inactive or inconclusive. Potency is read from the fitted curve at half-maximal effect.
SMILES,HepG2 viability,S2 tox,ATXN2 expr inh,TGFb inhibitor,HTT ATP protect,HttQ103 aggreg
CC1=NNC(=O)/C1=C\c1cn(-c2ccccc2)nc1-c1cccs1,7.9µM*,3.2µM*,.,5.6µM*,-22%[10 µM],?
CCN1C(=O)c2ccccc2C1Nc1ccc(OCCN2CCCCC2)cc1 (stereo not drawn),.,i,4%,.,.,.
OCCN1CCN(Cc2ccc3c(c2)CN(Cc2cnc(-c4ccccc4)s2)CCO3)CC1,.,i,.,.,.,.
OCCCn1c(-c2ccc(F)cc2)csc1=Nc1ccc(F)cc1,-40%,?,-1%,?,.,.
OC[C@H]1O[C@H](O[C@]2(CCl)O[C@H](CCl)[C@@H](O)[C@@H]2O)[C@H](O)[C@@H](O)[C@H]1Cl,.,i,8%,.,.,.
Cc1ccc(S(=O)(=O)Nc2ccc(Br)cc2/C=N/n2cnnc2)cc1,-21%,i,?,?,-26%,2.2µM*
Cc1nc(NC(C)c2ccccc2)c2oc3ccccc3c2n1 (stereo not drawn),-11%,i,?,-27%,-29%,13µM*
CC(=O)Nc1ccc(N(CC(O)Cn2c3ccccc3c3ccccc32)S(=O)(=O)c2ccc(C)cc2)cc1 (stereo not drawn),-49%,i,?,14µM*,42%[10 µM],-6%
Nc1nc(-c2nn(Cc3ccccc3F)c3ncccc23)nc(N)c1N1CCOCC1,.,.,-11%,.,.,.
CC(=O)Nc1ccc(SCCN2CCN(CC(C)C)CCC2=O)cc1,-22%,.,.,?,.,.
Cc1ccc(Nc2nc(N)nc(CCl)n2)cc1,-23%,.,11µM*,?,9%[10 µM],1%[9.22 µM]
CCCCCCCCCS(=O)(=O)N/N=C/c1cccc([N+](=O)[O-])c1,-84%,i,-5%,?,12%,2%
CN(C)c1c(Br)cc(C=O)cc1Br,-11%,.,.,-4%,.,.
Cc1c(C(=O)N/N=C/c2ccc(Cl)cc2)[nH]c2ccc(Cl)cc12,10µM*,?,.,2µM*,9%[1.9 µM],3%
O=C(NC(NC(=S)Nc1cc(Cl)ccc1Cl)C(Cl)(Cl)Cl)c1ccco1 (stereo not drawn),-29%,i,?,16µM*,-54%,?
O=C1C(Cl)=C(NC2CCc3ccccc32)C(=O)c2ncccc21 (stereo not drawn),.,.,.,.,-92%,.
CC1CCN(S(=O)(=O)c2ccc3c(c2)N(CC(=O)NCCc2ccc(Cl)cc2)C(=O)CO3)CC1,-24%,28µM*,?,13µM*,.,.
CC(C)(C)n1ncc2c(=O)n(Cc3c(Cl)cccc3Cl)cnc21,-24%,.,.,-2%,.,.
CCC(C(=O)N1CCCCCC1)n1nc(C)n2c(cc3occc32)c1=O (stereo not drawn),-3%,i,2%,3%,.,.
CC(=O)c1ccccc1C(=O)NCC1Cc2cccc(-c3cccnc3)c2O1 (stereo not drawn),.,i,.,.,.,.
COc1cccc(-c2nn(-c3ccccc3)cc2C(=O)Nc2nccs2)c1,2%,i,-6%,-9%,-46%,?
C=CS(=O)(=O)O,.,i,.,.,.,.
CCOC(=O)c1c(-c2ccccc2)oc2ccc(OCC(O)CNCCN(C)C)cc12 (stereo not drawn),14µM*,.,-36%,?,.,.
O=S1(=O)C2CC3OC2(CC3c2ccc(F)cc2)CN1Cc1ccc(Cl)cc1 (stereo not drawn),2%,.,.,-12%,.,.
Cc1ccccc1CCNC(=O)c1ccc2c(c1)c(C)c(C)n2Cc1ccccc1,-36%,.,.,0%,.,.
SMILES,HepG2 viability,S2 tox,ATXN2 expr inh,TGFb inhibitor,HTT ATP protect,HttQ103 aggreg
CC(=O)c1cccc(NC(=O)COC(=O)c2ccc(S(C)(=O)=O)c([N+](=O)[O-])c2)c1,-105%,i,18%,10µM*,-55%,?
c1ccc(CNc2ncnc3c2cnn3Cc2ccccc2)cc1,-36%,?,-7%,-10%,-33%[10 µM],22µM*
C(=C\c1nc2ccccc2nc1/C=C/c1ccc2c(c1)OCO2)/c1ccc2c(c1)OCO2,-2%,.,.,20%,.,.
Cn1ccc2c(N(Cc3ccccc3)Cc3ccccc3)cc3c(c21)C1CCC3O1 (stereo not drawn),1%,i,11%,10µM*,.,.
COc1ccccc1CCNC(=O)C1CCN(c2nnc(C)c3c(C)n(-c4ccc(C)cc4)nc23)CC1,3.5µM*!,?,-10%,?,.,.
C=C1N[C@]2(C(=O)COC(C)=O)[C@@H](C[C@H]3[C@@H]4CCC5=CC(=O)C=C[C@]5(C)[C@H]4[C@@H](O)C[C@@]32C)O1,.,.,.,.,4%,26%
CC1=c2c(oc3cc(O)c(Nc4c(C)cc(O)cc4O)c(C)c23)=CC(=O)C1=Nc1c(C)cc(O)cc1O,.,.,.,.,-3%[10 µM],.
CN1CCC(NCCC(c2ccc(F)cc2)c2ccc(Cl)cc2)CC1 (stereo not drawn),16µM*,.,25µM*,?,.,.
O=C(c1cccs1)N(Cc1ccco1)c1ccc(O)cc1,1%,.,.,13%,.,.
NC(=S)n1[nH]c(-c2ccc([N+](=O)[O-])cc2)c(N=Nc2cccc([N+](=O)[O-])c2)c1=O,-69%,?,?,?,-121%,13µM*
CCCCc1c(CCC)c(=N)c2ccccc2n1C,-10%,i,-21%,-26%,-4%[10 µM],8.9µM*
COc1ccc2c(C(=O)CCl)c[nH]c2c1,6.3µM*,i,0%,14µM*,24%[10 µM],-7%[9.22 µM]
Cc1nc(N/N=C/c2ccc(O)cc2)c2cnn(-c3ccccc3)c2n1,16µM*,?,-14%,-12%,.,-25%
Cc1nnc(Sc2nc3ccccc3o2)c2ccccc12,-68%,i,2%,13µM*,?,?
CN1CCN(c2ccc(NC(=O)c3ccc4ccccc4c3)cc2)CC1,-9%,i,14µM*,-1%,.,.
